Reference: PubChem BioAssay (NCATS)
Results filed as inconclusive are left out. The source made the active and inactive calls. Calls come from the whole dose curve; as a rule, active = well fitted cell-killing curve with a large enough effect; inconclusive = small, poorly fitted or top-dose-only effect; inactive = no such curve, though single readings can be large or run the other way. Positions of bridges follow the written chain, without caps; N, C: chain ends. Non-standard residues stand in square brackets, D forms with d. Residues, ends and D or L forms follow the SMILES beside them. ξ: configuration not given here. *: point of attachment. Octanoyl(6-Me) = CCC(C)CCCCC(=O)*; ξThr(3R) = C[C@@H](O)C(N)C(=O)O; dDab = NCC[C@@H](N)C(=O)O; Dab = NCC[C@H](N)C(=O)O

Assay: qHTS of pediatric cancer cell lines to identify multiple opportunities for drug repurposing: Primary screen for SK-N-SH cells (AID 1347098); note: nearly all actives have a fitted effect of over 65% in size
Conditions: SK-N-SH viability, CellTiter-Glo luminescence, 48 h; series mostly up to 57 µM; activity change, negative = cytotoxic: at the top concentration
Source text: Drug repurposing or repositioning has been offered as a strategy for drug development in oncology programs. This approach has special potential for childhood cancers and other rare or orphan diseases, where the expected return on new drug development has been a disincentive to pharmaceuticals.
In this project we exploit the poly-pharmacology of drugs to discover new indications via phenotypic screening of a panel of 19 well-characterized cell lines derived from solid tumors seen in children and adolescents. The goal is to identify approved drugs with previously unrecognized anticancer properties that has the potential to reveal new mechanisms and biological processes involved in carcinogenesis or drug resistance. We employed a titration-based paradigm (quantitative high-throughput screening or qHTS), where all compounds were tested at multiple concentrations for their effect on cell viability. Concentration-response curves (CRCs) were derived directly from the primary screen, and both potency and efficacy values were used to identify compounds with robust bioactivity profiles. We screened the NIH Chemical Genomics Center (NCGC) Pharmaceutical Collection (NPC) and Mechanism Interrogation Plate (MIPE) small molecule collections of approved and investigational compounds against these cell lines; and measured metabolically active cells after 48 hours of compound treatment as a proxy for cell viability.
Assay Submitter: Nathalia J. Martinez, National Center for Advancing Translational Sciences, National Institutes of Health, Rockville, MD, USA; email: natalia.martinez@nih.gov
[1] Shen, M et al. Quantitative high-throughput phenotypic screening of pediatric cancer cell lines identifies multiple opportunities for drug repurposing. Oncotarget 2017 Dec 19;9(4):4758-4772. PMID 29435139.
The cells were obtained from University of North Carolina (UNC), Pediatric Preclinical Testing Program (PPT), and Coriell Institute (CI).
qHTS cell viability assay:
Cells were assayed in growth media at a density of 500-1,000 cells/well. Five microliters of cells were dispensed into 1,536-well, white, solid-bottom, TC-treated plates (Greiner Bio One) using a multidrop dispenser and incubated at 37 degrees C, 5% CO2, under a humidified atmosphere for 5 hours. Twenty-three nanoliters of compounds and controls (neutral control DMSO or positive control bortezomib at final concentration of 2.3 µM) were subsequently transferred by Kalypsys pintool. For primary screens, the MIPE collection was tested at 11-point dilutions (final concentrations range from 0.78 nM to 46 µM) and the NPC collection at 8-point dilutions (final concentrations range from 0.59 nM to 46 µM). Compounds tested in follow-up screens were assayed at 11-point dilutions. Cells were incubated for 48 hours, followed by addition of 3 µL of CellTiter-Glo (Promega). After a 15 min incubation at room temperature, samples were analyzed for luminescence intensity using a ViewLux High-throughput CCD imager equipped with clear filters.
% is set by controls: 0 for no effect and ±100 for the full control effect; potency is the fitted concentration of half-maximal effect.

SMILES	activity change, negative = cytotoxic	Potency
CC(=O)O[C@@]12CO[C@H]1C[C@H](O)[C@@]1(C)C(=O)[C@H](O)C3=C(C)[C@@H](OC(=O)C(O)[C@@H](NC(=O)OC(C)(C)C)c4ccccc4)C[C@@](O)([C@@H](OC(=O)c4ccccc4)[C@@H]21)C3(C)C (stereo not given in full)	-15.5% (inactive)	–
CCNC(=O)Nc1ccc(-c2nc3c(c(N4CCOC[C@H]4C)n2)CCN(C2COC2)C3)cc1	–	17.1 µM (active)
C=CC1=C(C(=O)O)N2C(=O)[C@@H](NC(=O)C(=NO)c3csc(N)n3)[C@H]2SC1	2.1% (inactive)	–
C=C1C[C@@]2(O)O[C@@]3(C[C@H]2C(C)C)[C@H](C)CC[C@H]13	27% (inactive)	–
COc1cccc2c1C(=O)c1c(O)c3c(c(O)c1C2=O)C[C@@](O)(C(=O)CO)C[C@@H]3O[C@H]1C[C@H](N)[C@@H](O)[C@H](C)O1	–	0.429 µM (active)
CN[C@H]1[C@@H](O)[C@@H]2O[C@@H]3O[C@H](C)CC(=O)[C@]3(O)O[C@@H]2[C@@H](NC)[C@H]1O	–	6.07 µM (active)
COC(=O)[C@@H]1[C@H]2C[C@@H]3c4[nH]c5ccccc5c4CCN3C[C@@H]2CC[C@@H]1O	21.3% (inactive)	–
C=CC(=O)Nc1ccc2ncnc(Nc3ccc(OCc4cccc(F)c4)c(Cl)c3)c2c1	–	0.171 µM (active)
COc1ccc2cc([S+]([O-])Cc3ncc(C)c(OC)c3C)nc2c1	46.3% (inactive)	–
COc1cc([C@@H]2c3cc4c(cc3[C@@H](O[C@@H]3O[C@@H]5CO[C@@H](c6cccs6)O[C@@H]5[C@H](O)[C@@H]3O)[C@H]3COC(=O)[C@H]23)OCO4)cc(OC)c1O	–	5.41 µM (active)
CC(C)c1cc(C(C)C)c(CC(=O)NS(=O)(=O)Oc2c(C(C)C)cccc2C(C)C)c(C(C)C)c1	13.6% (inactive)	–
CC(=O)NCC(=O)N1[C@H]2CC[C@H]1c1cc(Nc3ncc(C(F)(F)F)c(NC4CCC4)n3)ccc12	–	1.08 µM (active)
CN(N=O)C(=O)N[C@H]1C(O)OC(CO)[C@@H](O)[C@H]1O (stereo not given in full)	4.62% (inactive)	–
CC(C)(C)[C@H](NC(=O)c1ccc(N)c(Cl)c1)C(=O)N1CCC[C@@H]1C(=O)N[C@H](C#N)CC(=O)O	23.1% [at 6 µM] (inactive)	–
O=C(Nc1ccc(Oc2ccnc3[nH]ccc23)c(F)c1)c1cccn(-c2ccc(F)cc2)c1=O	7.12% (inactive)	–
NC(=O)c1ncn([C@@H]2O[C@H](CO)[C@@H](O)[C@@H]2O)c1O	20.9% (inactive)	–
Nc1nc(=O)n([C@H]2C[C@H](O)[C@@H](CO)O2)cc1F	-4.92% (inactive)	–
CCOc1cc2ncc(C#N)c(Nc3ccc(OCc4ccccn4)c(Cl)c3)c2cc1NC(=O)C=CCN(C)C	–	0.121 µM (active)
CCCCCCCN(CC)CCCC(O)c1ccc(NS(C)(=O)=O)cc1 (stereo not given)	10.2% (inactive)	–
COc1ccc(Nc2nccc(NCCO)n2)cc1	-29.5% (inactive)	–

SMILES	activity change, negative = cytotoxic	Potency
Cc1cc(Nc2ncc3c(n2)N(C)C(=O)N(c2cc(NC(=O)c4cccc(C(F)(F)F)c4)ccc2C)C3)n(C)n1	–	0.607 µM (active)
CCC(C)CCCCC(=O)N[C@@H](CCN)C(=O)NC(C(=O)N[C@H](CCN)C(=O)N[C@@H]1CCNC(=O)C([C@@H](C)O)NC(=O)[C@@H](CCN)NC(=O)[C@@H](CCN)NC(=O)[C@@H](CC(C)C)NC(=O)[C@H](Cc2ccccc2)NC(=O)[C@H](CCN)NC1=O)[C@@H](C)O (stereo partly drawn) ({Octanoyl(6-Me)}-[Dab][ξThr(3R)][dDab][dDab][Dab]F[dL][dDab][dDab][ξThr(3R)]; lactam 4-C)	22.6% (inactive)	–
O=C1c2cccc(O)c2C(=O)c2c(O)cc(CO)cc21	5.09% (inactive)	–
CCc1ccc(C(=O)Nc2cc(CN3CCN(C)CC3)cc(C(F)(F)F)c2)cc1C#Cc1cnc2ccnn2c1	–	24.1 µM (active)
Cc1cnc(Nc2ccc(CN3CCOCC3)cc2)nc1Nc1cccc(S(=O)(=O)NC(C)(C)C)c1	–	3.04 µM (active)
CCNC(=O)c1cc2c(-c3cc(OCCN4CCCC4)c(Cl)cc3Cl)nc(N)nc2s1	–	3.04 µM (active)
CC[C@@]1([C@@H]2O[C@@H]([C@H]3O[C@@](O)(CO)[C@H](C)C[C@H]3C)C[C@H]2C)CC[C@H]([C@]2(C)CC[C@]3(C[C@H](O)[C@@H](C)[C@@H]([C@@H](C)[C@@H](OC)[C@H](C)C(=O)O)O3)O2)O1	–	10.5 µM (active)
CC(C)n1cnc2c(NCCc3ccc(O)cc3)nc(-c3csc4ccccc34)nc21	–	4.29 µM (active)
O=C(O)C=Cc1ccc(Cn2ccnc2)cc1	4.54% (inactive)	–
COc1cc(C(=O)NC2CCN(C)CC2)ccc1Nc1ncc2c(n1)N(C1CCCC1)CCC(=O)N2C(C)C	–	6.07 µM (active)
CN(C)CC(=O)N1CCC(c2ccc(NC(=O)c3ncc(C#N)[nH]3)c(C3=CCCCC3)c2)CC1	–	1.21 µM (active)
Cc1cnc(Nc2ccc(N3CCN(C)CC3)cc2)nc1Nc1cccc(S(=O)(=O)NC(C)(C)C)c1	–	3.04 µM (active)
CCc1nc(-c2cccc(C)c2)c(-c2ccnc(NC(=O)c3ccccc3)c2)s1	10.3% (inactive)	–
CC(C)(C)[N+]([O-])=Cc1ccc(S(=O)(=O)O)cc1S(=O)(=O)O	7.29% (inactive)	–
Cc1cnc(NC(=O)Nc2cc(Br)c(C)cc2OC[C@@H]2CNCCO2)cn1	-4.92% (inactive)	–
C#Cc1cccc(Nc2ncnc3cc(OCCOC)c(OCCO)cc23)c1	–	3.83 µM (active)
C=C1C(=CC=C2CCC[C@]3(C)[C@@H]([C@H](C)CCCC(C)(C)O)CC[C@@H]23)C[C@@H](O)C[C@@H]1O	–	3.83 µM (active)
Cc1cc(C(=O)NOCCO)c(Nc2ccc(I)cc2F)n(C)c1=O	–	2.15 µM (active)
CC(C)(O)[C@H]1CC[C@@](C)([C@H]2[C@@H](O)C[C@@]3(C)[C@@H]4C[C@H](O[C@@H]5O[C@H](CO)[C@@H](O)[C@H](O)[C@@H]5O)[C@H]5C(C)(C)[C@@H](O[C@@H]6OC[C@@H](O)[C@H](O)[C@@H]6O)CC[C@@]56C[C@@]46CC[C@]23C)O1	19.5% (inactive)	–
CNC(=O)c1ccc(Nc2cc(Nc3ccccc3S(=O)(=O)C(C)C)c3cc[nH]c3n2)nc1	–	4.82 µM (active)
